In experiment [1] the target is Sentrin-specific protease 8 (Homo sapiens) (UniProt Q96LD8). Description: SENP8 protease inhibitors, retest, confirmation, biochemical, luminescence, single concentration (AID 488912;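 active means mean inhibition across replicates above about 50%, limit read from the data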). To be noted: Recombinant SENP8, Z-RLRGG-aminoluciferin luminescence, 60 min; at 12.5 µM; stronger effect = higher value.
Experiment [2] deals with Sentrin-specific protease 6 (Homo sapiens) (UniProt Q9GZR1). Kind of experiment: SENP6 protease inhibitors, confirmation, biochemical, luminescence, single concentration (AID 488915). To be noted: recombinant SENP6, Z-RLRGG-aminoluciferin luminescence; at 12.5 µM; stronger effect = higher value.
Sequence of Sentrin-specific protease 6 (Homo sapiens) (Q9GZR1 628-1112 limits assumed): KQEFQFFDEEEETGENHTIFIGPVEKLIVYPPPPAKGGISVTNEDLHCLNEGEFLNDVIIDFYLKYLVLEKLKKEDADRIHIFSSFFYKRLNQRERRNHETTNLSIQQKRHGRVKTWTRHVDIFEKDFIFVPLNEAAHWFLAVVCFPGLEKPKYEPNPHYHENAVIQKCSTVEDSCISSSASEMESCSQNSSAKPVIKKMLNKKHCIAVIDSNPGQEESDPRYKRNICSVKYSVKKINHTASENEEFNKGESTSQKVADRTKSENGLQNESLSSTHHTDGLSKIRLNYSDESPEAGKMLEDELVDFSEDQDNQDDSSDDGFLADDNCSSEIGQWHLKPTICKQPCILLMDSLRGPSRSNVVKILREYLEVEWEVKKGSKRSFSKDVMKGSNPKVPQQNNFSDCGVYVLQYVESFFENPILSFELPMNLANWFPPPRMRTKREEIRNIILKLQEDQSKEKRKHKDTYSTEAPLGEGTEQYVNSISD
Experiment [3] addresses Sentrin-specific protease 7 (Homo sapiens) (UniProt Q9BQF6). Kind of experiment: SENP7 protease inhibitors, retest, confirmation, biochemical, luminescence, single concentration (AID 488917). To be noted: recombinant SENP7, Z-RLRGG-aminoluciferin luminescence, 40 min; at 12.5 µM; stronger effect = higher value.
The next experiment deals with Caspase-3 (Homo sapiens) (UniProt P42574). Kind of experiment: caspase-3 protease inhibitors, confirmation, selectivity assay for SENP inhibitor project, biochemical, single concentration (AID 488918;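 active means mean inhibition above about 50%, limit read from the data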;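 further: plate controls were enzyme with DMSO for no effect and wells without caspase-3 for full effect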). To be noted: purified caspase-3, Z-DEVD-aminoluciferin luminescence, 60 min; at 12.5 µM; stronger effect = higher value.
Sequence of Caspase-3 (Homo sapiens) (P42574 28-227 limits assumed): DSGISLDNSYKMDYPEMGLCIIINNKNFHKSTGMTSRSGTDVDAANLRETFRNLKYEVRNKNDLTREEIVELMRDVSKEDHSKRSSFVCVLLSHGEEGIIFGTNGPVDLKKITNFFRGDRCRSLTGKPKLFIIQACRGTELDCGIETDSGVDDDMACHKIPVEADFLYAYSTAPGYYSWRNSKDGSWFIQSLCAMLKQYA
Experiment [4] in a line: luciferase luminescence interference by compounds, confirmation, artefact control for SENP inhibitor project, biochemical, single concentration, SENP8 reaction pre-completed (AID 488919;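 active means mean inhibition above about 50% when retested at one dose, limit read from the data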;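 further: plate controls were DMSO wells with completed reaction for no effect and substrate without enzyme for full effect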). To be noted: Pre-incubated SENP8/Z-RLRGG-aminoluciferin, at 12.5 µM, stronger effect = higher value.
In experiment [5] the target is Tumor necrosis factor receptor superfamily member 10B (Homo sapiens) (UniProt O14763). Description: caspase-8 TRAIL sensitization, hit retest, confirmation, cell-based, NB7+caspase-8, with/without TRAIL, luminescence panel (AID 651596; in the data active means activity above about 50%). To be noted: NB7 neuroblastoma + caspase-8, TRAIL sensitization, luminescence viability, with TRAIL, mean of runs, at 10 µM, stronger effect = higher value.
Sequence of Tumor necrosis factor receptor superfamily member 10B (Homo sapiens) (O14763 whole entry, looked up): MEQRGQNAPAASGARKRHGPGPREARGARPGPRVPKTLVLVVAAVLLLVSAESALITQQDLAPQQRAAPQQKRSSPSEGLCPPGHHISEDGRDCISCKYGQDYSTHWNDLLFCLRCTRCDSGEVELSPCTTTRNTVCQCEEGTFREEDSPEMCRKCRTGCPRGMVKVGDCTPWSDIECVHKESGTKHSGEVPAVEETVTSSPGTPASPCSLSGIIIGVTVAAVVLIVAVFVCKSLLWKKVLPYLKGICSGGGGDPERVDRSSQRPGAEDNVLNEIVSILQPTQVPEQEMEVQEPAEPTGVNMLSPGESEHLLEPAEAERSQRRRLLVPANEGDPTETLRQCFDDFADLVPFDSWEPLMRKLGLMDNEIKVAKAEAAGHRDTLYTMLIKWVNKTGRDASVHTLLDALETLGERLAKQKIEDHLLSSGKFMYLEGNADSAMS

Test in experiment [6]: as above
To be noted: NB7 neuroblastoma + caspase-8, without TRAIL, luminescence viability, without TRAIL, mean of runs, at 10 µM.

Experiment [7] addresses Protein Mdm4 (Homo sapiens) + E3 ubiquitin-protein ligase Mdm2 (Homo sapiens) (UniProt O15151+Q00987). Kind of experiment: retested Mdm2-MdmX interaction blockers, confirmation, cell-based, luminescence, single concentration, set 2 (AID 504601;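 active means mean inhibition of the luminescence signal across two replicates at or above 26 percent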). To be noted: SaOS-2 split-luciferase Mdm2/MdmX complementation, at 8 µM, stronger effect = higher value.
Experiment [8] in a line: Apaf-1 inhibitors, single-dose retest, confirmation, biochemical, fluorescence, DEVD-Rh110, 20 µM (AID 504614;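 active means mean inhibition of at least 40% at 20 µM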;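 further: plate controls were DMSO wells for no effect and DEVD-CHO caspase inhibitor control wells for full effect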). To be noted: reconstituted apoptosome, caspase-3 DEVD-Rh110 fluorescence; at 20 µM; stronger effect = higher value.
A short description of experiment [9]: Rh110 fluorescence interference by putative Apaf-1 inhibitors, confirmation, artefact control for Apaf-1 inhibitor project, biochemical, 20 µM (AID 504615;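 active means signal rise of 40% or more at 20 µM, treated as a fluorescence artifact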). To be noted: quenched caspase reaction, at 20 µM, stronger effect = higher value.
A short description of experiment [10]: fluorescence interference of Apaf-1 inhibitor hits, dose response, artefact control for Apaf-1 inhibitor project (AID 588538; call rule not given here). To be noted: fluorescence interference counterscreen, Apaf-1 assay format. A general note: Counterscreens check selectivity or assay interference.

This is one part of the list. The source made the active and inactive calls.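 How the source made its calls, unless noted: active means mean inhibition above about 50% in the one-dose retest (limit read from the data); inactive means the rest.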 Bounds are passed on as bounds.

Sequence of Sentrin-specific protease 7 (Homo sapiens) (Q9BQF6 706-1050 limits assumed): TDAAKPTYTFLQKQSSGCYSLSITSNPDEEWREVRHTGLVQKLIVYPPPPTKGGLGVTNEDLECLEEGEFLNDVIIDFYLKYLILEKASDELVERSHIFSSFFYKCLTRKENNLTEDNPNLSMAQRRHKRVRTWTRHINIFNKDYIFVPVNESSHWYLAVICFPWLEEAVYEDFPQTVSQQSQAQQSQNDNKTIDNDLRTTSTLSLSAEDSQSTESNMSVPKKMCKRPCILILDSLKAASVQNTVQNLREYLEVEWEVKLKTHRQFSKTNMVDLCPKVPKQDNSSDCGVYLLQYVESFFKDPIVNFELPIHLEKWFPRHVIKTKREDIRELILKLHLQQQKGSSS
Sequence of Sentrin-specific protease 8 (Homo sapiens) (Q96LD8 whole entry, looked up): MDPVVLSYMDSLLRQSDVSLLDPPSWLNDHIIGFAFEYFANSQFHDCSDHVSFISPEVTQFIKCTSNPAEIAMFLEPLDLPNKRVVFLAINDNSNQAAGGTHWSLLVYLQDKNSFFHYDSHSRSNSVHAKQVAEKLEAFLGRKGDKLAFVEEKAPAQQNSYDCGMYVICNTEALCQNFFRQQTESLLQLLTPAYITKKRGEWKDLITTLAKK
Sequence of Protein Mdm4 (Homo sapiens) + E3 ubiquitin-protein ligase Mdm2 (Homo sapiens) (O15151 whole entry, looked up): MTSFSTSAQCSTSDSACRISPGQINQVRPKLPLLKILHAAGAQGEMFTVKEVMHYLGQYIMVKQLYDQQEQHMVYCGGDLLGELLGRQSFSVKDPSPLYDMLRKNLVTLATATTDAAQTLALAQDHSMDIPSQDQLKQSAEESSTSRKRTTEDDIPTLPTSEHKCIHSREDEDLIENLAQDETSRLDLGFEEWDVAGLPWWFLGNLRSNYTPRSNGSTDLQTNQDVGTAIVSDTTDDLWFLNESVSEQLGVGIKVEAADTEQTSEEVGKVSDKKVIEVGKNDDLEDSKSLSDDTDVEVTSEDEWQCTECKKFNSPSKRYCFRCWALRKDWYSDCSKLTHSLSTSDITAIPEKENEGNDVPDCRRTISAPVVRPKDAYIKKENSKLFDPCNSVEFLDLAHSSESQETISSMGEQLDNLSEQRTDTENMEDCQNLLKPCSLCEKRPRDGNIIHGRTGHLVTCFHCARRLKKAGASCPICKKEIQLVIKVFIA
Sequence of Protein Mdm4 (Homo sapiens) + E3 ubiquitin-protein ligase Mdm2 (Homo sapiens) (Q00987 whole entry, looked up): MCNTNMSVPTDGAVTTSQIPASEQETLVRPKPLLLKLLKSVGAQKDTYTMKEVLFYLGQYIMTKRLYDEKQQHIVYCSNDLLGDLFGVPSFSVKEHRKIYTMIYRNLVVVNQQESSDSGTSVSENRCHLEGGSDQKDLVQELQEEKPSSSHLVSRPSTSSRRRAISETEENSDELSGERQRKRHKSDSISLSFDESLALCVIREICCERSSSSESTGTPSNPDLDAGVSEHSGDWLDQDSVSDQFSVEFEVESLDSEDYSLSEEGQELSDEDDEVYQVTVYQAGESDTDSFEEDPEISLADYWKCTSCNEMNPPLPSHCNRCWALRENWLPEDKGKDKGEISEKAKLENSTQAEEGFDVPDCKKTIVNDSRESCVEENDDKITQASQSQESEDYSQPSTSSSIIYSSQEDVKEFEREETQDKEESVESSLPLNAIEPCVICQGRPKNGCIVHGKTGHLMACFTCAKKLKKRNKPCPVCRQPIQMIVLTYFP

In the case of `CC(=O)Nc1cccc(C(=O)OCC(=O)c2ccc3c(c2)OCO3)c1`, the inhibition in [1] was 84.2% (active); in experiment [2], 83.1% (active); in experiment [3], 51.3% (active); with Caspase-3 (Homo sapiens), 85.2% (active); in [4] it was 80.8% (active). For the same compound, the activity came to 70.3% in [5] and 60.6% in experiment [6].
With `Cc1cccc(NC(=O)/C=C/c2ccc3c(c2)OCO3)n1`, the inhibition is 81.3% (active) in [1]; 81% (active) in experiment [2]; 95.8% (active) in [3]; 87.1% (active) in the experiment with Caspase-3 (Homo sapiens); 73% (active) in experiment [4]. Further, the figures for the activity in experiment [5] and in experiment [6] were 80.4% and 75.4%, respectively.
With `Cn1c(NC(=O)c2ccccc2)nc2ccccc21`, the inhibition is 55.5% (active) in experiment [1]; 61.6% (active) in experiment [2]; 89.8% (active) in experiment [3]; 83.7% (active) with Caspase-3 (Homo sapiens); 65.2% (active) in experiment [4]. The activity stood at 50.4% in experiment [5] and 61.1% in experiment [6].
Consider `O=C(CSC(=S)N1CCOCC1)c1ccccc1`, for which the inhibition is 79.2% (active) in experiment [1]; 77.6% (active) in [2]; 94.1% (active) in experiment [3]; 88.1% (active) in the experiment with Caspase-3 (Homo sapiens); 77% (active) in experiment [4]. Besides, the activity is 46.8% in experiment [5] and 55.2% in [6].
On to `O=C(/C=C/Sc1ncn[nH]1)c1ccc(Cl)cc1`, for which the inhibition in [7] is 103% (active).
Still for that read-out and setting: then `CCOC(=O)c1c(-c2cccc(C)c2)csc1NC(=O)c1c(-c2ccccc2)noc1C`, with 101% (active).
As for `CC(C)n1cnc2c(NCc3ccccc3)cc(OCC3CCN(C)CC3)cc21`, the inhibition in experiment [1] is 57.7% (active); in experiment [2] it was 75.3% (active); in experiment [3] it was 35.5% (inactive); in the experiment with Caspase-3 (Homo sapiens), 6.2% (inactive); in [4] it was -4.2% (inactive); in [8], 78.1% (active). For the same compound, the activation (fluorescence interference) in [9] is -0.65% (inactive). The IC50 in experiment [10] was > 100 µM (inactive).
Regarding `O=C1[C@H]2[C@@H](c3ccc(F)cc3)N3C(=O)N(c4ccc(C(F)(F)F)cc4)C(=O)[C@@]3(Cc3ccccc3)[C@H]2C(=O)N1C1CCCCC1`, the inhibition in [7] is 101% (active).
In the case of `O=C(Nc1ccccc1)c1ccc2c(c1)OCCCO2`, the inhibition is 78.5% (active) in experiment [1]; 77.7% (active) in experiment [2]; 94.2% (active) in [3]; 90% (active) in the experiment with Caspase-3 (Homo sapiens); 81.9% (active) in experiment [4]. Also, the activity in experiment [5] and in experiment [6] was 79.9% in each case.
With `CCOc1cc(N2CCOCC2)c(OCC)cc1NC(=O)COc1cccc2cccnc12`, in experiment [7], the inhibition was 92.7% (active).
Consider `CCOC(=O)c1ccc(Nc2cc3ccccc3c(=O)[nH]2)cc1`, for which the inhibition in experiment [1] is 28.7% (inactive); in experiment [2], 63.5% (active); in experiment [3], 31.6% (inactive); with Caspase-3 (Homo sapiens), 9.8% (inactive); in experiment [4], -2.7% (inactive); in experiment [8] it was 62.4% (active). Besides, the activation (fluorescence interference) in experiment [9] was 11.7% (inactive). In addition, the IC50 in experiment [10] was > 100 µM (inactive).
As for `CC(=O)N(C1=C(Cl)C(=O)c2ccccc2C1=O)c1ccc(C(=O)O)cc1`, the inhibition was 81.7% (active) in experiment [1]; 91% (active) in [2]; 55.3% (active) in experiment [3]; 6.3% (inactive) with Caspase-3 (Homo sapiens); 4% (inactive) in experiment [4]; 95% (active) in experiment [8]. For the same compound, in experiment [9], the activation (fluorescence interference) was 9.87% (inactive). The IC50 in [10] is > 100 µM (inactive).
On to `O=C(/C=C/c1ccc2c(c1)OCCO2)c1ccc(O)cc1`, for which the inhibition in [1] is 68.6% (active); in experiment [2], 59% (active); in experiment [3] it was 72.1% (active); with Caspase-3 (Homo sapiens), 54.3% (active); in experiment [4], 86.9% (active). Further, the activity came out at 41% in [5] and 45.6% in [6].

The term inhibition denotes the change of the read-out against control, counted positive when it falls. The term IC50 denotes the concentration that inhibits the measured activity by half.

(Values after PubChem BioAssay.)
